Assay outcomes from PubChem.
Rows were chosen to be rich in hits. Some 5.2% of all compounds tested hit in one or more screens of this group.
FBPA coupling cs: qHTS Assay for Inhibitors of Fructose-1,6-bisphosphate Aldolase from Giardia Lamblia: Coupling assay counterscreen; coupling enzyme system counterscreen, AmpLite Red fluorescence; activity change, negative = inhibition, % at 58.2 µM, hits read low; hit rate 0.67% among 290,000; in the data active = activity change below about -30%
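Counterscreen of the coupled detection system alone, without aldolase: glyceraldehyde-3-phosphate coupling enzymes plus AmpLite Red readout. Compounds at 57.5 uM final, 10 min RT preincubation, 20 min RT reaction, fluorescence 525/598 nm.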
Tau fluor counter: Counterscreen qHTS for Inhibitors of Tau Fibril Formation, Fluorescence Polarization. hit rate 0.93% among 280,000. tau K18 P301L Alexa594 fluorescence, heparin fibrillization. Potency, µM (series often up to 57.7 µM), inactives show at the top dose activity change, negative = decrease; note: potency is the fitted concentration of half-maximal effect; nearly all actives have a fitted effect of over 55% in size
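Human K18 P301L tau (15 uM unlabeled plus 0.24 uM Alexa 594-labeled, final) in 100 mM sodium acetate pH 7 was mixed with compound and 20 uM heparin and incubated 6 hr at 37 C.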
Tau FP inhib: qHTS for Inhibitors of Tau Fibril Formation, Fluorescence Polarization; K18 P301L tau heparin fibrillization, Alexa594 FP, 6 h; hit rate 0.39% among 280,000; Potency, µM (titrated, usually from 57.7 µM), inactives show at the top dose activity, negative = inhibition, hits mostly inhibitors; note: potency is the fitted concentration of half-maximal effect; nearly all actives have a fitted effect of over 55% in size
Target sequence (P10636 561-689 P618L limits assumed): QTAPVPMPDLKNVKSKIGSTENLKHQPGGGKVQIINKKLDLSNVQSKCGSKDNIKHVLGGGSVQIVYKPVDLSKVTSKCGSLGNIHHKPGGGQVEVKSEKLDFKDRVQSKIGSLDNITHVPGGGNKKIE
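Read-out: fluorescence polarization of Alexa 594-labeled tau (0.24 uM), 555 nm excitation, 632 nm emission. Mixtures held 15 uM unlabeled K18 P301L, compound and 20 uM heparin, pH 7 acetate buffer, incubated 6 hr at 37 C.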
Tau fibril ThT: qHTS for Inhibitors of Tau Fibril Formation, Thioflavin T Binding. Potency, µM (highest dose often 57.4 µM), for inactives: top-dose activity, negative = inhibition, most hits filed as inhibitors. Microtubule-associated protein tau (Homo sapiens), P10636. recombinant tau K18 P301L, heparin-induced fibrillization, ThT fluorescence. hit rate 2.1% among 270,000; note: potency is the fitted concentration of half-maximal effect; nearly all actives have a fitted effect of over 55% in size
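Fibril formation assay: tau K18 P301L at 15 uM with trace Alexa 594 label, heparin inducer 20 uM, pH 7 sodium acetate buffer, 37 C for 6 hr; endpoint ThT signal.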
Sfp PPTase inh: qHTS Assay for Inhibitors of Bacillus subtilis Sfp phosphopantetheinyl transferase (PPTase). Biochemical Sfp PPTase activity, qHTS. Potency, µM, without a hit: largest response in the series, negative = inhibition, most hits filed as inhibitors. hit rate 3.5% among 310,000. AID 1490, 2009;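 note: the enzyme is Sfp with the accession as filed and its product quenches rhodamine fluorescence; potency is the fitted concentration of half-maximal effect; 0% = enzyme reaction without inhibitor and -100% = no enzyme wells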
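After 15 min at room temperature with compound, 15 nM Sfp received 5 uM rhodamine-CoA plus 12.5 uM BHQ-2-ybbR (50 mM Hepes pH 7.6, 10 mM MgCl2). Rate came from the fluorescence difference over 30 min, ex 525/em 598 nm.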
* = called active by the depositor; ? = inconclusive; / = no result shown; [ ] = another dose, or the depositor's remark. Unless noted, calls come from the whole dose curve; as a rule, active = well fitted curve in the direction sought with a large enough effect; inconclusive = small, poorly fitted or top-dose-only effect, or another doubt; inactive = no such curve, though single readings can be large; an effect the other way counts as inactive or inconclusive. Unless noted, % is set by controls: 0 for no effect and ±100 for the full control effect.

SMILES	FBPA coupling cs	Tau fluor counter	Tau FP inhib	Tau fibril ThT	Sfp PPTase inh
CCOC(=O)c1sc(=S)n(-c2ccccc2)c1NC(C)=O	0	23%	-3%	0%	24%
COc1ccc(-n2c(Cc3cccn3C)nnc2SCC(=O)NCC2CCCO2)cc1 (centres undefined)	1	15%	6%	5%	50µM*
C/C(=C\c1ccco1)C1C(C#N)=C(N)OC2=C1C(=O)CC(C)(C)C2 (centres undefined)	-1	-3%	-5%	-11%	20µM*
COc1cccc(C(=O)NC(=S)Nc2ccc(N(C)C)cc2)c1	2	?	5%	7.9µM*	?
CCOc1ccc(CC(=O)Nc2nnc3n2CCS3)cc1	/	3%	4%	6%	/
Cc1cc(N/N=C/c2ccc([N+](=O)[O-])o2)nc2ccccc12	1	?	1%	1.6µM*	2%
O=C1OC(c2ccc(F)cc2)=C/C1=C\c1ccc(O)cc1	-2	/	/	/	-17%
Cc1cc(-c2n[nH]c(=S)n2Cc2ccco2)n(C)n1	0	-9%	9%	-13%	50µM*
CCN(CC)c1ccc(C(=S)NCc2ccccc2)cc1	-5	?	12%	?	10µM*
COc1ccc2nc(Nc3nc(C)c(C(C)=O)s3)sc2c1	2	?	7%	?	-8%
CCSC1=C(C#N)C(c2ccccc2C)CC(=O)N1 (centres undefined)	2	-4%	-1%	-6%	18%
CCNc1ccccc(C(=O)/C=C/c2ccc3c(c2)OCO3)c1=O	-27	?	?	14µM*	45µM*
O=C(NCCO)c1ccc(Oc2ccc(C(F)(F)F)cc2[N+](=O)[O-])cc1	-4	-5%	7%[2.34 µM]	-4%	23%
COc1ccc(N=C2NC(=O)/C(=C/c3ccco3)S2)cc1	1	-27%	-6%	/	?
CC(=O)OC(C(=O)Nc1nccs1)c1ccccc1 (centres undefined)	-1	/	/	/	19%
COC(=O)/C=C/c1cccc(N(Cc2ccc(-c3ccc(N(C)C)cc3)cc2)C(=O)C2CCCCC2)c1	-2	/	/	/	-11%
CCN1C(=O)/C(=C2/C=Cc3ccccc3N2CC)SC1=S	-1	?	11%	13µM*	-15%
Cc1cccc(C)c1OCc1nc2ccccc2c(=O)n1/N=C/c1c[nH]c2ccccc12	-2	3.5µM*[quencher]	?	-5%	37%
COC(=O)c1cc(-c2ccccc2)sc1N	0	?	16%	?	40µM*
COc1ccccc1CCNC(=O)C(=O)NCC(c1ccco1)S(=O)(=O)c1ccc(F)cc1 (centres undefined)	/	-14%	-6%	-11%	/
O=C1C=C[C@@H](O)[C@H]2[C@@H]3C(=O)N(Cc4ccc5c(c4)OCO5)C(=O)[C@@H]3CC[C@H]12	-1	-1%[11.6 µM]	?	-9%[11.5 µM]	10%
O=[N+]([O-])c1ccc(Cl)c2c1C1C=CCC1C(c1ccccn1)N2 (centres undefined)	-16	?	?	25µM*	28µM*
Cc1[nH]n(-c2ncc(-c3ccccc3)s2)c(=O)c1C(c1ccc(Cl)cc1)C(C#N)C#N (centres undefined)	5	?	?	14µM*	?
COC(=O)/C=C/C(=O)Nc1ccc(O)c(Cl)c1	0	-26%	12%	?	-19%
c1ccc(-c2nc3nc4ccccc4nc3n2Cc2ccco2)cc1	-2	-10%	-5%	?	10µM*
SMILES	FBPA coupling cs	Tau fluor counter	Tau FP inhib	Tau fibril ThT	Sfp PPTase inh
CCOC(=O)c1c(NC(C)=O)sc2c(O)cccc12	3	-14%	10%	?	3%
CC(C)S(=O)(=O)c1csc(NC(=O)Nc2ccc(Cl)cc2)c1	-5	16µM*[quencher]	?	-4%	-21%
CCOc1ccc(/C=C(\C#N)C(=O)Nc2sc3c(c2C(=O)OC)C(C(=O)OC)CC3)cc1OC (centres undefined)	/	-23%	?	3.2µM*	/
CCOc1ccc(-n2c(=O)c3sc4ccccc4c3n(Cc3cccc(C)c3)c2=O)cc1	/	2%	-5%	7%	/
O=C(CSc1nc2ccccc2[nH]1)NCc1ccco1	-4	-6%	0%	-5%	4%
NC(=S)Nc1cccc2cnccc12	1	2%	1%	-9%	9%
COc1cccc(Nc2nc(NCCO)c3ccccc3n2)c1	-7	-13%	4%	0%	20µM*
Nc1ccccc1Nc1cc(-c2ccccc2)nn1-c1ccccc1	1	14µM*[quencher]	16%	?	-10%
O=C(C[n+]1cccc(NC(=O)c2ccccc2)c1)c1cccc([N+](=O)[O-])c1	0	-27%	6%	?	-13%
COc1cc(NC(=O)C(c2ccccc2)c2ccccc2)c(C(=O)O)cc1OC	3	/	/	/	3%
O=C(NC(=S)Nc1ccc(N2CCOCC2)cc1)c1cccc(Cl)c1	0	?	9%	13µM*	-3%
N#C/C(=C1\C(=O)Nc2c(Cl)cc(Cl)cc21)c1nnc2n1CCCCC2	-38*	-25%	?	16µM*	?
Cc1cccc(N2C(=O)C(Cl)=C(Nc3c(C)n(C)n(-c4ccccc4)c3=O)C2=O)c1C	-1	-17%	?	?	56µM*
CCOc1ccc(CNCc2c(C(=O)O)c(C)n(Cc3c(F)cccc3Cl)c2C)cc1OC	/	7%	5%	-9%	/
CCCCCCc1ccc(C(=O)CCN(C)C)cc1	6	/	/	/	?
CNc1ccc(/C=C2\CSc3ccccc3C2=O)cc1[N+](=O)[O-]	-3	14%	-1%	2.5µM*	-12%
CC(=O)OC1CCC23CC1(C)CCC2C(C)(C)CC3OC(C)=O (centres undefined)	1	-6%	-1%	1%	4%
COCCn1c(=O)c(-c2ccc(F)cc2)nc2cncnc21	-4	/	/	/	2%
CCCNC(=O)Nc1cc(OCC)c(N2CCOCC2)cc1OCC	-53*	-12%	-7%	-4%	-8%
COc1ccc(CNc2nc(-c3ccc(OC)cc3)cc(C(F)(F)F)n2)cc1	/	?	?	-8%	/
CCc1ccc2[nH]c(=O)c(CN(CCN(CC)CC)C(=S)NCc3ccco3)cc2c1	1	-17%	-1%	-13%	79µM*
COc1ccc2cc3c(N)c(C(=O)N4CCCC4)sc3nc2c1	-1	?	5%	11µM*	-26%
